# Article PMC5700166
# Experiments:
# GST-Hu-p50 = GST-Hu-p50 (Homo sapiens, UniProt P19838 7-356); assay: protein-binding microarray (PBM); PBM: ~300 nM protein, 6 mM HEPES pH 7.8, 80 mM KCl, 0.5 mM EDTA, 0.5 mM EGTA, 6% glycerol, 35 ng/ul poly-dIdC, 1% milk, 1 h, room temperature; Ap Aiptasia and Nv Nematostella (sea anemones) / Co Capsaspora / Aq Amphimedon (sponge) / Dm Drosophila / Hu human; RHD is the Rel homology domain; high values mean tight binding; settings: dsDNA, one strand shown
# [1] = molecular target: T1, GST-Nv-NF-kB (Ser allele) (Nematostella vectensis, UniProt A7UNT2 2-411); assay: as above; settings: dsDNA, one strand shown
# T1 sequence: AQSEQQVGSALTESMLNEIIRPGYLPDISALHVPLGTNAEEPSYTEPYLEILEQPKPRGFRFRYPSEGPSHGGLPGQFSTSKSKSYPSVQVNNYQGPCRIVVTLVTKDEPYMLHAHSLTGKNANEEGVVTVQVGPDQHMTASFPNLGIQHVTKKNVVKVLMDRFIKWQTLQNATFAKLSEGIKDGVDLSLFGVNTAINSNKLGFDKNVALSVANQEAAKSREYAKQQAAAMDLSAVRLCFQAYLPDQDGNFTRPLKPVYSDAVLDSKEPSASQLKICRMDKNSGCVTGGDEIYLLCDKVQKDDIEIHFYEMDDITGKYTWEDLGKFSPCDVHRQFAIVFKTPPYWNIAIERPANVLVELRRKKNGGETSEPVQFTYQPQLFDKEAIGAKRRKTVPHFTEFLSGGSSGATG
# GST-Hu-p50, sequence (P19838 7-356): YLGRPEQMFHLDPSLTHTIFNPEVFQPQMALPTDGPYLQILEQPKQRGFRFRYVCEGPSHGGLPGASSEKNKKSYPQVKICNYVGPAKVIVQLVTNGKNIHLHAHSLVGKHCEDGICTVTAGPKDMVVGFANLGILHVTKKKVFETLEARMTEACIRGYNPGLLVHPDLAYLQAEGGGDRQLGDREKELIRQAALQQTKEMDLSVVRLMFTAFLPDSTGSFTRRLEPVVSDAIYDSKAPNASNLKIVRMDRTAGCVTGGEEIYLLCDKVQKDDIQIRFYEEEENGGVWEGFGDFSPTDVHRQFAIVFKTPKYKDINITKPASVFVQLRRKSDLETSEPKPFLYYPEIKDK
Sequence,binding signal (GST-Hu-p50) [z-score],binding signal [1] [z-score]
CCGATTAACATCAGGACAATCCCTGATGTTAATCGGGTCTTGATTCGCTTGACGCTGCTG,1.84,–
CCGATTAACATCAAATAGGGAATTGATGTTAATCGGGTCTTGATTCGCTTGACGCTGCTG,3.55,4.24
CCGATTAACATCAACACCCCCCCTGATGTTAATCGGGTCTTGATTCGCTTGACGCTGCTG,3.88,3.82
CCGATTAACATCAGGGGGACAAATGATGTTAATCGGGTCTTGATTCGCTTGACGCTGCTG,3.81,5.1
CCGATTAACATCAAGGGGTCCCCTGATGTTAATCGGGTCTTGATTCGCTTGACGCTGCTG,3.06,2.59
CCGATTAACATCAATTAGGTGGGTGATGTTAATCGGGTCTTGATTCGCTTGACGCTGCTG,1.64,–
CCGATTAACATCACCGAATTTGGTGATGTTAATCGGGTCTTGATTCGCTTGACGCTGCTG,2.09,1.14
CCGATTAACATCACCCTTGCAGGTGATGTTAATCGGGTCTTGATTCGCTTGACGCTGCTG,2.18,1.12
CCGATTAACATCAGGACTATCCCTGATGTTAATCGGGTCTTGATTCGCTTGACGCTGCTG,1.81,–
CCGATTAACATCAGAAGTTTCCCTGATGTTAATCGGGTCTTGATTCGCTTGACGCTGCTG,4.43,5.14
CCGATTAACATCAGGGGGAGTGATGATGTTAATCGGGTCTTGATTCGCTTGACGCTGCTG,4.48,4.81
CCGATTAACATCAGAGGTGCTTCTGATGTTAATCGGGTCTTGATTCGCTTGACGCTGCTG,1.84,–
CCGATTAACATCAGATGTCCCCCTGATGTTAATCGGGTCTTGATTCGCTTGACGCTGCTG,3.96,4.47
CCGATTAACATCAGGGGATGGGATGATGTTAATCGGGTCTTGATTCGCTTGACGCTGCTG,2.85,4.39
CCGATTAACATCAGGGAATGTACTGATGTTAATCGGGTCTTGATTCGCTTGACGCTGCTG,2.72,3.55
CCGATTAACATCACCAAAATCCCTGATGTTAATCGGGTCTTGATTCGCTTGACGCTGCTG,2.9,2.71
CCGATTAACATCACCTATTCCCCTGATGTTAATCGGGTCTTGATTCGCTTGACGCTGCTG,5.12,–
CCGATTAACATCACCGTTCCGATTGATGTTAATCGGGTCTTGATTCGCTTGACGCTGCTG,1.04,–
CCGATTAACATCAATTTAGACGGTGATGTTAATCGGGTCTTGATTCGCTTGACGCTGCTG,1.58,–
CCGATTAACATCAATTTGGGAAATGATGTTAATCGGGTCTTGATTCGCTTGACGCTGCTG,1.3,2.36
CCGATTAACATCAATAAAGTCCCTGATGTTAATCGGGTCTTGATTCGCTTGACGCTGCTG,5.23,–
CCGATTAACATCACAATAACGGGTGATGTTAATCGGGTCTTGATTCGCTTGACGCTGCTG,1.74,–
CCGATTAACATCACAGGGAATTCTGATGTTAATCGGGTCTTGATTCGCTTGACGCTGCTG,4.29,4.96
CCGATTAACATCAGGTAACCCCATGATGTTAATCGGGTCTTGATTCGCTTGACGCTGCTG,1.35,–
CCGATTAACATCAGGAGTTACCCTGATGTTAATCGGGTCTTGATTCGCTTGACGCTGCTG,2.44,1.4

Sequence,binding signal (GST-Hu-p50) [z-score],binding signal [1] [z-score]
CCGATTAACATCACAAAAAATTTTGATGTTAATCGGGTCTTGATTCGCTTGACGCTGCTG,1.65,–
CCGATTAACATCACACCCCAACATGATGTTAATCGGGTCTTGATTCGCTTGACGCTGCTG,1.05,–
CCGATTAACATCAGGAAAGTACCTGATGTTAATCGGGTCTTGATTCGCTTGACGCTGCTG,5.16,–
CCGATTAACATCAGGGCAGCCCCTGATGTTAATCGGGTCTTGATTCGCTTGACGCTGCTG,4.31,2.79
CCGATTAACATCAACATGGGAAATGATGTTAATCGGGTCTTGATTCGCTTGACGCTGCTG,1.56,2.18
CCGATTAACATCATCCGGGAAAATGATGTTAATCGGGTCTTGATTCGCTTGACGCTGCTG,2.14,5.1
CCGATTAACATCAGGGAAACCACTGATGTTAATCGGGTCTTGATTCGCTTGACGCTGCTG,3.94,4.02
CCGATTAACATCAGGGTATTACCTGATGTTAATCGGGTCTTGATTCGCTTGACGCTGCTG,3.33,4.88
CCGATTAACATCACCGGAATTTCTGATGTTAATCGGGTCTTGATTCGCTTGACGCTGCTG,2.22,–
CCGATTAACATCAGGGCATTACCTGATGTTAATCGGGTCTTGATTCGCTTGACGCTGCTG,1.4,–
CCGATTAACATCACGTATTCCCCTGATGTTAATCGGGTCTTGATTCGCTTGACGCTGCTG,5.15,–
CCGATTAACATCAGGGAATTATATGATGTTAATCGGGTCTTGATTCGCTTGACGCTGCTG,4.39,5.77
CCGATTAACATCAAGGGGAGTCCTGATGTTAATCGGGTCTTGATTCGCTTGACGCTGCTG,4.3,4.97
CCGATTAACATCAGGATTTTCCCTGATGTTAATCGGGTCTTGATTCGCTTGACGCTGCTG,5,–
CCGATTAACATCAGGGGAGCCCCTGATGTTAATCGGGTCTTGATTCGCTTGACGCTGCTG,5.03,5.34
CCGATTAACATCAGGACTTTACCTGATGTTAATCGGGTCTTGATTCGCTTGACGCTGCTG,2.67,2.66
CCGATTAACATCAGGGGGGTACATGATGTTAATCGGGTCTTGATTCGCTTGACGCTGCTG,2.93,3.54
CCGATTAACATCAGGGAACTTTATGATGTTAATCGGGTCTTGATTCGCTTGACGCTGCTG,3.66,3.6
CCGATTAACATCAGAATGCCCCCTGATGTTAATCGGGTCTTGATTCGCTTGACGCTGCTG,4.7,3.07
CCGATTAACATCATGGGTGGGAATGATGTTAATCGGGTCTTGATTCGCTTGACGCTGCTG,1.32,1.12
CCGATTAACATCAGGCGTCCCCCTGATGTTAATCGGGTCTTGATTCGCTTGACGCTGCTG,4.92,4.71
CCGATTAACATCACACCACCCCCTGATGTTAATCGGGTCTTGATTCGCTTGACGCTGCTG,3.65,3.35
CCGATTAACATCAACTTTCCCAGTGATGTTAATCGGGTCTTGATTCGCTTGACGCTGCTG,1.59,1.7
CCGATTAACATCATGGTGGGAAATGATGTTAATCGGGTCTTGATTCGCTTGACGCTGCTG,2.18,2.25
CCGATTAACATCAAGAGACCCCCTGATGTTAATCGGGTCTTGATTCGCTTGACGCTGCTG,3.43,2.79

Sequence,binding signal (GST-Hu-p50) [z-score],binding signal [1] [z-score]
CCGATTAACATCAGAAATTCCCATGATGTTAATCGGGTCTTGATTCGCTTGACGCTGCTG,4.64,5.93
CCGATTAACATCACGGACTTCCCTGATGTTAATCGGGTCTTGATTCGCTTGACGCTGCTG,1.25,2.24
CCGATTAACATCAAATCACCCCCTGATGTTAATCGGGTCTTGATTCGCTTGACGCTGCTG,4.62,5.42
CCGATTAACATCAGGAATGTCCCTGATGTTAATCGGGTCTTGATTCGCTTGACGCTGCTG,3.77,3.65
CCGATTAACATCAGGGGAAGGTATGATGTTAATCGGGTCTTGATTCGCTTGACGCTGCTG,3.52,5.76
CCGATTAACATCAAAAAAAGTACTGATGTTAATCGGGTCTTGATTCGCTTGACGCTGCTG,1.52,1.16
CCGATTAACATCAGGGAATACCATGATGTTAATCGGGTCTTGATTCGCTTGACGCTGCTG,1.46,2.61
CCGATTAACATCAGGGGACGGGATGATGTTAATCGGGTCTTGATTCGCTTGACGCTGCTG,3.73,3.93
CCGATTAACATCAAGCAATTCCCTGATGTTAATCGGGTCTTGATTCGCTTGACGCTGCTG,2.99,3.87
CCGATTAACATCACTAAATTCCCTGATGTTAATCGGGTCTTGATTCGCTTGACGCTGCTG,4.08,5.8
CCGATTAACATCAGGGAGTCCCATGATGTTAATCGGGTCTTGATTCGCTTGACGCTGCTG,3.1,2.92
CCGATTAACATCACATATACCCCTGATGTTAATCGGGTCTTGATTCGCTTGACGCTGCTG,2.14,1.38
CCGATTAACATCAGAAATCTCCCTGATGTTAATCGGGTCTTGATTCGCTTGACGCTGCTG,4.42,4.16
CCGATTAACATCAGGGATTTTCATGATGTTAATCGGGTCTTGATTCGCTTGACGCTGCTG,4.44,4.23
CCGATTAACATCAGGGAATTCGATGATGTTAATCGGGTCTTGATTCGCTTGACGCTGCTG,2.58,4.38
CCGATTAACATCATAAAATCCCATGATGTTAATCGGGTCTTGATTCGCTTGACGCTGCTG,3.45,2.31
CCGATTAACATCAGGAATCCCTATGATGTTAATCGGGTCTTGATTCGCTTGACGCTGCTG,1.89,1.72
CCGATTAACATCACCGGAATTCCTGATGTTAATCGGGTCTTGATTCGCTTGACGCTGCTG,2.71,1.56
CCGATTAACATCAGGAATACCCATGATGTTAATCGGGTCTTGATTCGCTTGACGCTGCTG,3.18,3.36
CCGATTAACATCAGGGGATAAAATGATGTTAATCGGGTCTTGATTCGCTTGACGCTGCTG,3.95,6.05
CCGATTAACATCATTGTCCCTTCTGATGTTAATCGGGTCTTGATTCGCTTGACGCTGCTG,1.99,3.35
CCGATTAACATCAGGAGACTCCCTGATGTTAATCGGGTCTTGATTCGCTTGACGCTGCTG,1.93,1.61
CCGATTAACATCAGGGAAGTCCATGATGTTAATCGGGTCTTGATTCGCTTGACGCTGCTG,1.11,1.93
CCGATTAACATCATGGGAAAAAATGATGTTAATCGGGTCTTGATTCGCTTGACGCTGCTG,3.83,5.03
CCGATTAACATCAGGGACTCACCTGATGTTAATCGGGTCTTGATTCGCTTGACGCTGCTG,3,2.72
